From ChEMBL document CHEMBL3988442, “University of Dundee, Small-Polar-MMV Screening Library” (2021) come the findings set out here.

For some assays here: Potency and affinity values are given separately.

Parameters in all cases: scale not given: direction of the effect not stated beside the values
Assay [1] addresses Protein translocase subunit SecA (Escherichia coli (strain K12)) (UniProt P10408). The experiment in a line: Assay to Identify E. coli SecA ATPase Inhibitors. In kind it is functional. Particulars: 30 µM.
For assay [2], the target named is T1, Ubiquitin-activating enzyme e1, putative (Leishmania donovani (strain BPK282A1)) (UniProt E9BSI1).
T1 sequence (whole entry): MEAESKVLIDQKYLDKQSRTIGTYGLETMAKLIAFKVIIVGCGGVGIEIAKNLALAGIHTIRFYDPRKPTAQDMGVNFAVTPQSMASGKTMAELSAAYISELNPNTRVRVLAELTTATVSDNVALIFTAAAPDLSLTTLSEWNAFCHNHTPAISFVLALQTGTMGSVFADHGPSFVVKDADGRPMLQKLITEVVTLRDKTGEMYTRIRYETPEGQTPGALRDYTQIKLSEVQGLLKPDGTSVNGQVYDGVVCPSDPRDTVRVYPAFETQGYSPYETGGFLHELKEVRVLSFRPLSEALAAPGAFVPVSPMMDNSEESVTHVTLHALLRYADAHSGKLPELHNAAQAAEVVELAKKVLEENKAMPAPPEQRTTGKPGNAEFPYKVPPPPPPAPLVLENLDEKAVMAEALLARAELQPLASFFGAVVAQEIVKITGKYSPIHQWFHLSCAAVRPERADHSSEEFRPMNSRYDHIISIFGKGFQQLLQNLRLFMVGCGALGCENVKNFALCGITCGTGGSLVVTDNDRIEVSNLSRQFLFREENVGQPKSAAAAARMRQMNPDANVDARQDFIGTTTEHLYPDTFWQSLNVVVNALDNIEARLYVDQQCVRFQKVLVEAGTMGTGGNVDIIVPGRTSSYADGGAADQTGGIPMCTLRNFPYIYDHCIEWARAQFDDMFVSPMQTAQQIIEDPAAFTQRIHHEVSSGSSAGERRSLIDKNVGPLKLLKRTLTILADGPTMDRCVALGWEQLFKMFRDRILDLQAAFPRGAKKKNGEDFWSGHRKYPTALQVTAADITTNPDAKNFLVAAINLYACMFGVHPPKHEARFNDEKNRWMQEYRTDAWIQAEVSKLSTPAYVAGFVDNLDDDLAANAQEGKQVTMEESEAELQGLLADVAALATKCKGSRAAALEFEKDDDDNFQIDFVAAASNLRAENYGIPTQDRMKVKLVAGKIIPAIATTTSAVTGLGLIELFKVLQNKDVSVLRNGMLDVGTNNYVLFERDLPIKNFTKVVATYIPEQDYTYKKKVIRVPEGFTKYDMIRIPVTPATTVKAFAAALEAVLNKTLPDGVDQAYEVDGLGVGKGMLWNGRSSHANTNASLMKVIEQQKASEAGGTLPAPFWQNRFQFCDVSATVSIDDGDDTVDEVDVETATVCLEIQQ
The assay can be described thus: Leishmania donovani Ubiquitin Activating Enzyme (LdE1). Type of assay: functional. Particulars: 30 µM.

In assay [3] the target is Sialic acid-binding Ig-like lectin 9 (Homo sapiens) (UniProt Q9Y336). The experiment in a line: Hs-Siglec9 ALPHAscreen SOP 20170721. The conditions noted are these: 10 µM.
Chain of Sialic acid-binding Ig-like lectin 9 (Homo sapiens) (Q9Y336 whole entry): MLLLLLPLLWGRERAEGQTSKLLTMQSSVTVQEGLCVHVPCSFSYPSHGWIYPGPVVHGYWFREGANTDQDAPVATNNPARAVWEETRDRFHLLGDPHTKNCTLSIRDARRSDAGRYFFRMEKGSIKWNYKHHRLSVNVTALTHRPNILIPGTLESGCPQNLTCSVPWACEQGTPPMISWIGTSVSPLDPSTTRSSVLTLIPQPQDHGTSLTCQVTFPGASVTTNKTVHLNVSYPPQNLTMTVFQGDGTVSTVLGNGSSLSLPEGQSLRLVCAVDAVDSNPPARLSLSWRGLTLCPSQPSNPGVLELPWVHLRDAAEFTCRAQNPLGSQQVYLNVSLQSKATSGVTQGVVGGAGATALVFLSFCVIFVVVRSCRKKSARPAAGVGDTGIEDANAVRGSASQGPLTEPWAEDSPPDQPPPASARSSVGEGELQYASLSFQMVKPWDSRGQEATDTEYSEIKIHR
Another assay deals with Trypanosoma cruzi. The experiment in a line: Trypanosoma cruzi phosphomannomutase and mannose-1-phosphate guanylyltransferase assay. In kind it is functional. The conditions noted are these: 10 µM.
Assay [4] deals with T2, Arginase-2, mitochondrial (Homo sapiens) (UniProt P78540).
T2 sequence (whole entry): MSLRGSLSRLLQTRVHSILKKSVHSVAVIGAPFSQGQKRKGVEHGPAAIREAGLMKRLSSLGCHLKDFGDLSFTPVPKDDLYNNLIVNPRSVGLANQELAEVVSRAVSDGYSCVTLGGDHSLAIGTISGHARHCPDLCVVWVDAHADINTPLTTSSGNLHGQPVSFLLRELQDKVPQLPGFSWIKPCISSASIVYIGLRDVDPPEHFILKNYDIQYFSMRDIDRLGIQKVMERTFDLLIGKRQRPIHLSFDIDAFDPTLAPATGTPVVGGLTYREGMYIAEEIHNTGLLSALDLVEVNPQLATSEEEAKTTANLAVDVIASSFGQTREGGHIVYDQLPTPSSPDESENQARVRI
The experiment in a line: in vitro enzyme assay to detect the production of urea directly proportional to the activity of Arginase II. Further: in the data most compounds retested in dose-response had high values. In kind it is functional. Particulars: 33.3 µM.

Assay [5] has as its target T3, Proteasome subunit beta (Trypanosoma cruzi) (UniProt O96673).
T3 sequence (whole entry): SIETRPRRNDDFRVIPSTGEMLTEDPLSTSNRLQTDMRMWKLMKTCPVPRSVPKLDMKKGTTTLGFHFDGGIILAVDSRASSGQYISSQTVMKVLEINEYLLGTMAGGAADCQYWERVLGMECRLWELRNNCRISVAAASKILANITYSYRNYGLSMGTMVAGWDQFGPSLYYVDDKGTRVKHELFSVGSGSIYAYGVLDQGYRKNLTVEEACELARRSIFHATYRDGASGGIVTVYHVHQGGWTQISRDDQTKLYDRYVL
The assay can be described thus: Trypanosoma cruzi proteasome chymotrypsin-like activity (TcProtChymo) assay. Further: in the data most compounds retested in dose-response had high values. In kind it is functional. The conditions noted are these: 9.37 µM.

For another assay, the species on record is Homo sapiens. The assay can be described thus: To identify inhibition of the IFN signalling (Jak-Stat) pathway via expression of an eGFP reporter gene under the control of an IFN-stimulated response element (ISRE) containing MxA promoter. In kind it is functional. The conditions noted are these: 30 µM. On the technique in general: A reporter such as luciferase makes a cellular process visible.

The target of assay [6] is T4, Tyrosyl-tRNA synthetase, putative (Trypanosoma cruzi (strain CL Brener)) (UniProt Q4DSP6).
T4 sequence (whole entry): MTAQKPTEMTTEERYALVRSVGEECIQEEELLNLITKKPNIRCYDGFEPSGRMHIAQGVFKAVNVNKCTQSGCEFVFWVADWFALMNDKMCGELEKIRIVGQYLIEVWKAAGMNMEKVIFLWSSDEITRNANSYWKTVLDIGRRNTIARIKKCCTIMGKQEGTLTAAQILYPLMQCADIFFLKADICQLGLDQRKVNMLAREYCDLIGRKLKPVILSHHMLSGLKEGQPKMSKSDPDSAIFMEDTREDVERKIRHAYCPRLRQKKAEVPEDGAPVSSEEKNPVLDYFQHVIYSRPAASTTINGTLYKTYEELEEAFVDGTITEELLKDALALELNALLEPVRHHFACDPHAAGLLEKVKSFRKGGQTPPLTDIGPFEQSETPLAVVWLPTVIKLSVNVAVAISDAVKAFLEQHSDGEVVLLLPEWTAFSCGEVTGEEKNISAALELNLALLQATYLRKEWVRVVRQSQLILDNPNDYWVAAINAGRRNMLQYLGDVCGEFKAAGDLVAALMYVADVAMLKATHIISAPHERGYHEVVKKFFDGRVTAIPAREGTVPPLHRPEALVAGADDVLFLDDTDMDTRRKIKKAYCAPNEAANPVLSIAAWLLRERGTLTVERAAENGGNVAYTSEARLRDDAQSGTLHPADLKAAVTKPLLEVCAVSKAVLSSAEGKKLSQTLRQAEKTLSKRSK
The assay can be described thus: Trypanosoma cruzi tyrosyl tRNA synthetase (TcYRS) _High Tyrosine SOP. Further: in the data most compounds retested in dose-response had high values. Type of assay: functional. Particulars: 30 µM.

Assay [7] concerns the target T4, Tyrosyl-tRNA synthetase, putative (Trypanosoma cruzi (strain CL Brener)). The assay can be described thus: Trypanosoma cruzi tyrosyl tRNA synthetase (TcYRS) SOP. Type of assay: functional. The conditions noted are these: 30 µM.
Assay [8] concerns the target Chromo domain-containing protein 1 (Saccharomyces cerevisiae (strain ATCC 204508 / S288c) (Baker's yeast)) (UniProt P32657). The assay can be described thus: ScCHD-1 Enzyme Inhibition Assay. Further: in the data most compounds retested in dose-response had high values. In kind it is functional. The conditions noted are these: 30 µM.

Chain of Protein translocase subunit SecA (Escherichia coli (strain K12)) (P10408 whole entry): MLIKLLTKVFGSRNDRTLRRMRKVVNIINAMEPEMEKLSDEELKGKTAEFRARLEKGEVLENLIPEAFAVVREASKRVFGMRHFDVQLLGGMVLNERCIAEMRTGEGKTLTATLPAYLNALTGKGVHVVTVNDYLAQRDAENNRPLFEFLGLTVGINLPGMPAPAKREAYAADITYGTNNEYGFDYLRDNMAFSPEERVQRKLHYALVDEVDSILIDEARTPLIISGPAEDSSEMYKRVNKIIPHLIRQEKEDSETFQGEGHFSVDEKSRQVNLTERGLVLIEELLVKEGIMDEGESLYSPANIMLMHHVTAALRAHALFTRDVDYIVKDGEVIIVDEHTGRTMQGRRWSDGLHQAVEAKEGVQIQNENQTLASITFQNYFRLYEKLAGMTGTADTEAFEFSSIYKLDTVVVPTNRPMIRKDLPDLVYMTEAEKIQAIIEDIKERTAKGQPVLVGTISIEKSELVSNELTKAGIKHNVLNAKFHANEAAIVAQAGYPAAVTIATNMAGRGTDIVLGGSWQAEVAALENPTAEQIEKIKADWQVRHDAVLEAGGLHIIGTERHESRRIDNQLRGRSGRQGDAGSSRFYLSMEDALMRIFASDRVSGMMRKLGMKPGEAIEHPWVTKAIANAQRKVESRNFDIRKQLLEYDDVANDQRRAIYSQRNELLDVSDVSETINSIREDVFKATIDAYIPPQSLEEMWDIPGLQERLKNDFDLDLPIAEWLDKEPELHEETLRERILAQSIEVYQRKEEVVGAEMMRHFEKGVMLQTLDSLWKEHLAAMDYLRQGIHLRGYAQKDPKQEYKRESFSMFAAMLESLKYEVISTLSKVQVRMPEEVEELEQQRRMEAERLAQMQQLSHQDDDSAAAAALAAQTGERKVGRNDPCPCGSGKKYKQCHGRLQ
Chain of Chromo domain-containing protein 1 (Saccharomyces cerevisiae (strain ATCC 204508 / S288c) (Baker's yeast)) (P32657 whole entry, the tested form may be a part): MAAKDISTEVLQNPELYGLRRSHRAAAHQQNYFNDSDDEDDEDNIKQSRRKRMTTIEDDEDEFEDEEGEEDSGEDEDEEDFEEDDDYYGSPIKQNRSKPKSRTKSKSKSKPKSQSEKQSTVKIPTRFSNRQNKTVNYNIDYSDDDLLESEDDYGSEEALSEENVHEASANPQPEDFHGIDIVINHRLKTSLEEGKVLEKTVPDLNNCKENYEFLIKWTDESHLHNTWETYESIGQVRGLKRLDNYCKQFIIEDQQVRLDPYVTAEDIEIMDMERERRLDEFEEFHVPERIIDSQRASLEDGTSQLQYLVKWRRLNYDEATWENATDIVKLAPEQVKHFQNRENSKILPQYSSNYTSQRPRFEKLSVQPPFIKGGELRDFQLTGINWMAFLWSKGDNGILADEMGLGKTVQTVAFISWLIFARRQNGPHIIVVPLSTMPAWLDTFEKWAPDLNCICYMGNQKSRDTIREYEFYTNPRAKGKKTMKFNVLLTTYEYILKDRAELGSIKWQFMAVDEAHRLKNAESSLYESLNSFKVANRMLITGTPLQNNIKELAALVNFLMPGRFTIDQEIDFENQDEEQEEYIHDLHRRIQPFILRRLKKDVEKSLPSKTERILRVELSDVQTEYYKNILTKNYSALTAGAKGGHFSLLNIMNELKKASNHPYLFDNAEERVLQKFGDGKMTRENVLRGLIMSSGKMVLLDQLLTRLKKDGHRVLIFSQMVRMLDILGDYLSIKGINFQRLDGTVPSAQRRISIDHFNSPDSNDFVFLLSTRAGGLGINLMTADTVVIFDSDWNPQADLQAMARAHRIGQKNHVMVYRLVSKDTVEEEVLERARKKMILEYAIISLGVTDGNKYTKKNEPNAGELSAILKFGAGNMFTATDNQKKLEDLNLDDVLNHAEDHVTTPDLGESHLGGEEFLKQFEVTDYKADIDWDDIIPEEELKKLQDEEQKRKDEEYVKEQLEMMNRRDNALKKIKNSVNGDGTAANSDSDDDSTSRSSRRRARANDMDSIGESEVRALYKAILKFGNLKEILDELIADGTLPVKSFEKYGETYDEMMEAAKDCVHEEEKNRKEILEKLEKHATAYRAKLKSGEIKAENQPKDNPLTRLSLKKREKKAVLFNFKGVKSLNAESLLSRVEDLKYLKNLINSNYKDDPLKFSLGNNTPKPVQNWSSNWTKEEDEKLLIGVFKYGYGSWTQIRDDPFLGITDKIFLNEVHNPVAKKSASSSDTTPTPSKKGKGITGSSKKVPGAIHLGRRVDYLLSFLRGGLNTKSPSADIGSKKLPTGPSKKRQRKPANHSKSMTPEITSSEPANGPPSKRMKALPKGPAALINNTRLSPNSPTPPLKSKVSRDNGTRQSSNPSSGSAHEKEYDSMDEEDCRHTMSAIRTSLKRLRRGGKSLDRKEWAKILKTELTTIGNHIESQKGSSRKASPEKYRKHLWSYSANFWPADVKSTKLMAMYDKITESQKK

As for `O=C1CC2(CCCCN2C(=O)c2ccsc2)CN1CC1CC1` (stereo not given), the Percent Effect in [1] was -4.46%; in [2] it was 11.7%; in [3] it was 1.96%; with Trypanosoma cruzi, 2.44%; in assay [4] it was 4.57%; in assay [5] it was 0.429%. In addition, the Percent Effect in the assay listed under Homo sapiens was -8.36%; in [6] it was 8.7%; in [7], 15%; in assay [8], -4.62%.

For `CC(C)CN1CCN(C)C2(CCN(Cc3ccsc3)CC2)C1=O`, the Percent Effect in assay [1] was -3.52%; in assay [2] it was 6.49%; in assay [3], -3%; with Trypanosoma cruzi it was 0.188%; in assay [4], 1.83%; in [5], -2.49%. Also, the Percent Effect is -6.74% in the assay listed under Homo sapiens, 7.73% in assay [6], 10% in [7] and 1.23% in assay [8].

Consider `Cc1ccc(CN2CCCn3c(nc(Cn4cncn4)cc3=O)C2)s1`, for which the Percent Effect in [1] is -8.68%; in [2], 11.7%; in assay [3], -3.78%; in the assay on Trypanosoma cruzi, 2.43%; in assay [4] it was -1.22%; in [5] it was 7.5%. Moreover, the Percent Effect is -3.95% in the assay listed under Homo sapiens, 4.74% in assay [6], 12.8% in [7] and -1.68% in [8].

With `Cc1cc(-c2cnn(CCNC(=O)C3CC3)c2C2CC2)on1`, the Percent Effect in assay [1] is -4.16%; in [2], 4%; in assay [3], -5.41%; in the assay on Trypanosoma cruzi, -1.77%; in assay [4] it was -1.77%; in assay [5], 5.91%. Also, the Percent Effect in the assay listed under Homo sapiens is 17.8%; in assay [6], -3.17%; in [7] it was 0%; in [8] it was -25.2%.

As to `O=C(C1CCC1)N1CCn2c(COc3ncccn3)nnc2C1`, the Percent Effect in assay [1] is -7.65%; in assay [2] it was 3.9%; in assay [3] it was -3.93%; in the assay with Trypanosoma cruzi it was -5.36%; in [4], -11.7%; in assay [5], 12.8%. Besides, the Percent Effect in the assay filed under Homo sapiens was 6.38%; in assay [6], 0.526%; in assay [7], 5.13%; in [8] it was -2.55%.

`COc1cc(S(=O)(=O)N2CCCc3ccccc32)cc(C(=O)O)c1OC`: the Percent Effect in assay [1] was -5.67%; in [2] it was 0%; in assay [3] it was 10.6%; with Trypanosoma cruzi it was -0.201%; in [4], -3.99%; in assay [5], 7.38%. In addition, the Percent Effect in the assay listed under Homo sapiens was 9.13%; in [6] it was 0.526%; in [7] it was 7.69%; in assay [8] it was -5.31%.

Consider `CC(C)NC(=O)CC1COC2(CCN(Cc3ccccc3)CC2)C1` (stereo not given), for which the Percent Effect in assay [1] was -1.47%; in assay [2] it was 16.9%; in [3], -1.95%; with Trypanosoma cruzi it was -2.25%; in [4], 2.28%; in assay [5], 16.2%. The Percent Effect was -3.75% in the assay listed under Homo sapiens, 7.73% in assay [6], 10% in [7] and -5.41% in [8].

As for `O=C(NCCn1ccnc1)N1CCN(Cc2cccs2)CC1`, the Percent Effect in assay [1] was 2.19%; in assay [2] it was 18.2%; in assay [3] it was -6.1%; in the assay with Trypanosoma cruzi it was -9.14%; in assay [4], 2.66%; in [5], 21.9%. In addition, the Percent Effect in the assay filed under Homo sapiens is 12.6%; in [6], 4.9%; in assay [7] it was 16.5%; in assay [8], -9.63%.

`COC(=O)CC(c1ccc(OC)c(OC)c1)c1oc(C)cc(=O)c1O` (stereo not given): the Percent Effect in [1] was -11%; in assay [2] it was 2.7%; in assay [3], 0.92%; with Trypanosoma cruzi, -4.75%; in [4], -10.1%; in [5], 4.45%. The Percent Effect is 14.4% in the assay listed under Homo sapiens, -0.532% in [6], -2.44% in [7] and -0.871% in assay [8].

With `CCc1noc(C(C)N2CCOCC2)n1` (stereo not given), the Percent Effect is -7.21% in assay [1]; 10.7% in [2]; 7.7% in assay [3]; 0.602% in the assay on Trypanosoma cruzi; 0.887% in assay [4]; 5.85% in assay [5]. In addition, the Percent Effect was 5.17% in the assay filed under Homo sapiens, 6.84% in [6], 5.13% in assay [7] and -8.94% in [8].

With `c1ccc(C(OCCNC2CCc3ncnn3C2)c2ccccc2)cc1` (stereo not given), the Percent Effect is -5.97% in assay [1]; 10.4% in assay [2]; 5.43% in [3]; 5.41% in the assay with Trypanosoma cruzi; -4.3% in assay [4]; 0.526% in assay [5]. In addition, the Percent Effect in the assay listed under Homo sapiens was -3.8%; in assay [6] it was 0.98%; in assay [7], 18.8%; in [8], -13.3%.
